Screens as filed in PubChem BioAssay.
PI5P4K alpha inh – inhibitors of human PI5P4K alpha; PI5P4Kalpha enzyme, ADP-Glo luminescence, 60 min; stronger effect = lower value; hit rate 1.2% among 330,000; P48426; AID 652105; max response, %; active = max response of -50% or lower; inconclusive = between -30% and -50%; inactive = -30% or higher; also: value at the top dose of about 77 µM; % is scaled to controls: 0 for no effect and ±100 for the full control effect
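Controls without substrate or without enzyme flank wells where PI5P4Kalpha converts substrate using 5 microM ATP (final). Incubation lasts 60 minutes at room temperature; ADP formed is read by ADP-Glo luminescence.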
JMJD2A Tudor inh – JMJD2A Tudor domain (human) inhibition; AID 504339; hit rate 4.4% among 390,000; O75164; AlphaScreen JMJD2A-Tudor / H3K4me3 peptide binding; Potency, µM (titrated, usually from 114 µM), for inactives: top-dose activity change, negative = inhibition, usual class: inhibitors; also: potency is read from the fitted curve at half-maximal effect; % is scaled to controls: 0 for no effect and ±100 for the full control effect; nearly all actives have a fitted effect of over 50% in size
PLK1 PBD block – blocks phosphopeptide binding to human PLK1 polo-box domain. P53350. Plk1 PBD binding of FITC phosphopeptide, fluorescence polarization. Potency, µM, inactives show max response, negative = inhibition, usual class: inhibitors. hit rate 2.8% among 360,000; also: potency is read from the fitted curve at half-maximal effect; series mostly up to about 57 µM; % is scaled to controls: 0 for no effect and ±100 for the full control effect; nearly all actives have a fitted effect of over 65% in size
BAZ2B block – inhibitors of human BAZ2B bromodomain | AlphaScreen BAZ2B-H3K14Ac peptide displacement | hit rate 4.4% among 360,000 | Potency, µM (series often up to 114 µM), inactives show at the top dose activity change, negative = inhibition, most hits filed as inhibitors | Q9UIF8 | AID 504333; also: potency is read from the fitted curve at half-maximal effect; % is scaled to controls: 0 for no effect and ±100 for the full control effect; nearly all actives have a fitted effect of over 60% in size
Target sequence (Q9UIF8 whole entry, looked up): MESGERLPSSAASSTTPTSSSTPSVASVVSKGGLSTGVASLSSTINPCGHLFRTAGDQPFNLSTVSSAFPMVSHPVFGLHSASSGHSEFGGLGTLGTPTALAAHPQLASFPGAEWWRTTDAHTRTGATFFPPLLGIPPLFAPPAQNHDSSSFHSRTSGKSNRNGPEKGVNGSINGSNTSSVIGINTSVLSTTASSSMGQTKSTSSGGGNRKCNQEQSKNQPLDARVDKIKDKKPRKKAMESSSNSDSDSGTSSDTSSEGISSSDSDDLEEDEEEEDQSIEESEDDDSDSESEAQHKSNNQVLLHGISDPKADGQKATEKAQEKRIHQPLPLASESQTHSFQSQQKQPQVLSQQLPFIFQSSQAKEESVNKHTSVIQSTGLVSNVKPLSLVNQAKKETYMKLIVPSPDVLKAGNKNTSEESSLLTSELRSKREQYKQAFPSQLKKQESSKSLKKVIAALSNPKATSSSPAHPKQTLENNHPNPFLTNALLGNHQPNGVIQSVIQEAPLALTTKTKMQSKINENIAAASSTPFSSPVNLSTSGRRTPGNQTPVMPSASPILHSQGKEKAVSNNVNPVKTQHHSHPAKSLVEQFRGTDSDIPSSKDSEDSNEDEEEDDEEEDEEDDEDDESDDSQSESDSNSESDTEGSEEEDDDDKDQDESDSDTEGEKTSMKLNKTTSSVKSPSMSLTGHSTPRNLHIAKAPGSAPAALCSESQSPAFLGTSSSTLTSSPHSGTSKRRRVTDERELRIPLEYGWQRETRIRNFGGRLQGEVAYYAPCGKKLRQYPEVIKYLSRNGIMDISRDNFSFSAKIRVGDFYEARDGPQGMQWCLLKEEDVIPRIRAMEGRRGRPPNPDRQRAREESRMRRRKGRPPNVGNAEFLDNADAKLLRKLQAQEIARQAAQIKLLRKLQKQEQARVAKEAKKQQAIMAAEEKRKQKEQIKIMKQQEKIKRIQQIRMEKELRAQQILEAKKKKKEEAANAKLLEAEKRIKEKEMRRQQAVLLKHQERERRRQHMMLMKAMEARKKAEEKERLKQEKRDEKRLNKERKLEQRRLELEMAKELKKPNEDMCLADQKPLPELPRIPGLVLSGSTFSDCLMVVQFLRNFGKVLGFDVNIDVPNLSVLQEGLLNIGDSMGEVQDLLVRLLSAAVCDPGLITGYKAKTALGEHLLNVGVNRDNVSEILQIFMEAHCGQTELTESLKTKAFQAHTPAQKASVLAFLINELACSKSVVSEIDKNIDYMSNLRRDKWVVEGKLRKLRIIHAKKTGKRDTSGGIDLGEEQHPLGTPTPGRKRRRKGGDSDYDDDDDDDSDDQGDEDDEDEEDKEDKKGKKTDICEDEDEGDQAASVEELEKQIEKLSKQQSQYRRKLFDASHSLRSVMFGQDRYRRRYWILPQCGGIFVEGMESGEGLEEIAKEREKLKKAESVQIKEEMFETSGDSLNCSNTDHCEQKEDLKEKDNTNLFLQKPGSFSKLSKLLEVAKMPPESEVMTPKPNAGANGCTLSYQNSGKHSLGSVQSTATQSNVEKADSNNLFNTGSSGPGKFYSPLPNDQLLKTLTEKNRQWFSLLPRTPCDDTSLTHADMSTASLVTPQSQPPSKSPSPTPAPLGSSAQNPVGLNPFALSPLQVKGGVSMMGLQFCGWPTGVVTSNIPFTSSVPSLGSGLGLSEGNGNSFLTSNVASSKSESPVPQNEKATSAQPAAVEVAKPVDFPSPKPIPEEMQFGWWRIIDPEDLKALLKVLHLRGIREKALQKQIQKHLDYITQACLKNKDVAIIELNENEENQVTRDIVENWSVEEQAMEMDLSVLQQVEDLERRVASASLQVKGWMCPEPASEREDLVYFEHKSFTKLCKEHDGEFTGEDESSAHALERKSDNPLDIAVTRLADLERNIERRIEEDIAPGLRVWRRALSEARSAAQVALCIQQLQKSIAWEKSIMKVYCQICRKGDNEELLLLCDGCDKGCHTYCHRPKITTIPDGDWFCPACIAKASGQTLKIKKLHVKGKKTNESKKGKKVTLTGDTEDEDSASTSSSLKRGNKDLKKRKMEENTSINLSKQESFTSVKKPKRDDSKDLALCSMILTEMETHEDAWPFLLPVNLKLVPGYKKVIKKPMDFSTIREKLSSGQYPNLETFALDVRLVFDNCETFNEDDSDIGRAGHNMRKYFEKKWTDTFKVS
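Complex of BAZ2B and biotin-H3K14Ac (50 nM apiece) forms over 30 min at RT, then faces library compounds up to 110 uM for another 30 min; AlphaScreen beads added, 20 min dark incubation, luminescence read.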
G9a inh – G9a (human) methyltransferase inhibition; Potency, µM (series often up to 102 µM), for inactives: at the top dose activity, negative = inhibition, usual class: inhibitors; hit rate 8.8% among 350,000; Q96KQ7; G9a H3K9 monomethylation, AlphaScreen, 2 h; also: potency is read from the fitted curve at half-maximal effect; % is scaled to controls: 0 for no effect and ±100 for the full control effect; nearly all actives have a fitted effect of over 75% in size
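Quantitative HTS format: methyltransferase activity on a biotin-tagged H3K9 peptide is measured by AlphaScreen, using a rabbit anti-monomethyl-H3K9 antibody with streptavidin donor and anti-IgG acceptor beads. Final levels are 20 nM enzyme, 500 nM peptide, 20 uM SAM; 2 h RT.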
HP1b chromo inh – inhibitors of HP1-beta chromodomain binding to methylated histone tails; P83916; AlphaScreen HP1-beta / biotin-H3K9me3 peptide binding; Potency, µM (doses to about 114 µM), for inactives: at the top dose activity change, negative = inhibition, actives largely listed as inhibitors; hit rate 0.56% among 390,000; AID 540317; also: potency is read from the fitted curve at half-maximal effect; nearly all actives have a fitted effect of over 70% in size
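AlphaScreen: HP1-beta (50 nM) preformed 30 min with biotin-H3(1-18)K9me3 peptide (50 nM) in PBS pH 7.4, 0.01% Tween-20. Compound added for 30 min at RT, then streptavidin donor/nickel chelate acceptor beads (10 ug/mL) for 30 min.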
Numbers without * were called inactive; ? = inconclusive; · = no result given; ! = not confirmed by another sample; [ ] = dose if it differs, or a comment. Most compounds without a hit are left out; they make up all but 12% or so of the library. Unless noted, calls follow the shape of the dose curve; as a rule, active = well fitted curve in the direction sought with a large enough effect; inconclusive = small, poorly fitted or top-dose-only effect, or another doubt; inactive = no such curve, though single readings can be large; an effect the other way counts as inactive or inconclusive.

SMILES	PI5P4K alpha inh	JMJD2A Tudor inh	PLK1 PBD block	BAZ2B block	G9a inh	HP1b chromo inh
Cc1ccc(-c2ocnc2C(=O)N2CCOCC2)cc1	-4	-6%	-11%	2%	15%[0.501 µM]	21%
CCOc1ccc(-c2nonc2NC(=O)c2oc3ccc(F)cc3c2C)cc1	·	-11%	·	0%	3%[59 µM]	12%
CCCCOc1ccc(Cc2cnc(N)nc2N)cc1	-3	-28%	5%	-7%	·	29%
O=C(O)c1ccc(N2C(=O)c3cccc4c(C(=O)O)ccc(c34)C2=O)cc1	?	45µM*	0%	50µM*	13µM*	79µM*
C[C@@H]1CN([C@@H](C)CO)C(=O)CCCn2nncc2CO[C@@H]1CN(C)C(=O)CCC(F)(F)F	4	·	-9%	·	·	·
COc1cc(/C=C2\CCc3ccccc3C2=O)cc(OC)c1OC	2	-7%	-2%	-14%	5%[59 µM]	-5%
CCCc1cc(=O)[nH]c2nnc(SCC(=O)NC3CCCC3)n12	-16	4%	3%	9%	18µM*	46%
CCCCC1=CC2=CC(=O)C(C)(OC(=O)CC)C(=O)C2=CO1 (stereo not drawn)	-65*	?	?	·	·	?
O=[N+]([O-])c1cc([N+](=O)[O-])c2cccnc2c1Oc1ccccc1O	?	22µM*	3.4µM*	28µM*	3.2µM*	71µM*
O=C(NNC(=O)c1ccc(NC(=O)c2ccccc2)cc1)Nc1ccccc1	7	?	-14%	71µM*	?	15%
CCN(CC)N=Nc1ccc(C(=O)O)cc1	4	-2%	5%	1%	2µM*	40%
O=C(c1cc(-c2ccco2)on1)N1CCCc2ccccc21	·	56µM*	?	?	13µM*	-8%
Cc1cc[n+](CC(=O)c2ccc(NC(=O)c3ccccc3)cc2)c2ccccc12	4	?	-3%	?	40µM*	13%
Cc1ccc(/C=N/NS(=O)(=O)c2ccccc2)o1	-4	-7%	-9%	-1%	10%	-5%
CCC(C)NC(=O)CCn1c(-c2ccccc2)cc(C(C)=O)c1C (stereo not drawn)	-8	2%[57.1 µM]	-13%	50µM*	15%	19%
O=C(NC(=S)Nc1cccnc1)c1cccc(Br)c1	-2	-19%	-19%	-16%	35µM*	-19%
C/C(=N\NC(=S)Nc1ccccc1C)c1ccc(O)cc1	-25	?	11µM*	?	35µM*	?
CC(C)c1ccc(NC(=O)CSc2nc(=O)n(Cc3ccccn3)c3c2CCC3)cc1	·	-24%	·	12%	-9%[59 µM]	55%
O=C(CNS(=O)(=O)c1ccccc1)N/N=C/c1ccccc1[N+](=O)[O-]	-1	-13%	0%	2%	26%	-17%
O=C(CCN1C(=O)/C(=C/c2ccc3c(c2)OCO3)SC1=S)Nc1ccc(C(=O)O)cc1	-10	45µM*	-29%	35µM*	21%[2.33 µM]	?
CCCN1CCN(CCCNC(=O)c2cc3c(=O)oc4ccc(C)cc4c3s2)CC1	-3	-10%	-1%	-4%	-1%	22%
CCOC(=O)c1c(S(=O)(=O)N2CCCC(C(=O)Nc3cccc(CC)c3)C2)c(C)n(CC)c1C (stereo not drawn)	·	-16%	·	-26%	15%[59 µM]	37%
O=C1NC(=S)S/C1=C\c1cc2ccccc2nc1N1CCCCC1	-21	45µM*	11µM*	-33%	-28%	-17%
CCCCOc1ccc(C2/C(=C(/O)c3ccc4c(c3)CC(C)O4)C(=O)C(=O)N2CCCN2CCOCC2)cc1OC (stereo not drawn)	-4	?	-8%	-20%	56µM*	11%
Clc1ccc(-c2cnnc(-c3ccccn3)n2)cc1	-3	10µM*	-7%	·	·	31%
SMILES	PI5P4K alpha inh	JMJD2A Tudor inh	PLK1 PBD block	BAZ2B block	G9a inh	HP1b chromo inh
O=c1cc(-c2cccc(F)c2)[nH]c2cc(Cl)ccc12	·	·	·	·	-5%	·
NC(=O)C1CCCN(Cc2ccc(Cl)cc2)C1 (stereo not drawn)	·	3.2µM*	2%	79µM*	3.5µM*	-56%
CCOC(=O)c1c(C)nc2c(c1-c1cc(OC)ccc1OC)C(=O)c1ccccc1-2	0	?	3%	?	?	?
CCOc1ccccc1N=CC1=C(O)CC(c2ccccc2)CC1=O (stereo not drawn)	3	4%	12%	-1%	?	40%
O=C(O)c1cc(-c2ccco2)nc2ccc(Br)cc12	-87*!	13µM*!	4.2µM*!	11%	3.5µM*	56µM*!
Cc1nn(C)cc1C1C(C#N)=C(N)N(c2cccnc2)C2=C1C(=O)CCC2 (stereo not drawn)	-5	-16%	-5%	2%	4%[59 µM]	9%
COc1ccccc1N1CCN(C(=O)c2ccc3[nH]c4c(c3c2)CCCC4)CC1	4	50µM*	-5%	45µM*	?	?
CCOC(=O)CON1C(=O)c2ccccc2C1=O	0	18%	1%	10%	-61%	32%
CCn1c(SCC(=O)Nc2cc(C)on2)nc2sc3c(c2c1=O)CCCC3	·	-8%	-1%	4%	?	19%
CCCCC(=O)OC1=C(C(=O)c2ccccc2)N(CCC)S(=O)(=O)c2ccccc21	·	-20%	·	-31%	-42%[59 µM]	16%
Nc1c(C(=O)NCc2ccccc2)sc2nc(N3CCOCC3)c3c(c12)CCCC3	-8	-16%	-3%	-6%	-9%[2.33 µM]	37%
CCOc1ccc(C(=O)NCCc2csc(-c3ccc(C(F)(F)F)cc3)n2)cc1OCC	·	-5%	·	4%	20%[59 µM]	15%[57 µM]
O=C1Nc2ccccc2OC1CC(=O)N1CCN(c2cccc(C(F)(F)F)c2)CC1 (stereo not drawn)	·	-24%	-22%	-3%	35µM*	29%
Cc1cccc(-c2nc(S(=O)(=O)c3ccc(Cl)cc3)c(N3CCCCCC3)o2)c1	·	-25%	·	?	?	-18%
COc1ccc(-c2nc3n(n2)C(c2ccc(OC)c(OC)c2)C(C(=O)Nc2cccnc2)=C(C)N3)cc1 (stereo not drawn)	·	-18%	·	4%	2%[59 µM]	42%
O=C(CNC(=O)c1ccc2c(c1)OCO2)Nc1ncccc1O	1	56µM*	-13%	?	?	5%
CCCN1C(=O)SC(CC(=O)Nc2ccc(Br)cc2)C1=O (stereo not drawn)	1	21%	-2%	-1%	35%[12.7 µM]	63%
C=CCc1cccc([C@@H]2[C@@H](C)CC[C@H]3C(=O)N4[C@@H](c5cc(OC)c(OC)c(OC)c5)c5[nH]c6ccccc6c5C[C@H]4C(=O)N23)c1	·	·	·	?	50µM*	·
CC(=O)c1ccc(-c2ccc(C(=O)N3CCCc4ccccc43)o2)cc1	-7	?	-13%	?	45µM*	-24%
